Sampled rows, rich in hits. Any-hit rate of the full collection: about 18%.
HepG2 tox: HepG2 cytotoxicity, counter-screen for TGF-b inhibitors; AID 588856; actives 0.76% (n = 410,000); HepG2 CAGA-GFP viability, ATP luminescence, 18 h; Potency, µM (doses to about 46.1 µM), for the others: at the highest dose activity change, negative = cytotoxicity, usual class: cytotoxic; also: potency is read from the fitted curve at half-maximal effect
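HepG2 CAGA-GFP cells (1000/well, DMEM with 1% FBS) received compound, then TGF-beta at 500 pg/mL final, and were incubated 18 hours at 37 degrees C. Viability was read by CellTiter-Glo luminescence. Media-only wells were set as complete cell-killing and DMSO as no toxicity.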
TDP1 cell noCPT: qHTS for Inhibitors of human tyrosyl-DNA phosphodiesterase 1 (TDP1): qHTS in cells in absence of CPT; DT40 Tdp1-/- hTDP1 cells, no CPT, ATP luminescence, 48 h; Potency, µM (doses to about 46.2 µM), inactives show at the highest dose activity change, negative = growth inhibition, usual class: inhibitors; actives 15% (n = 420,000); AID 686978, 2013; also: potency is read from the fitted curve at half-maximal effect; % is scaled to controls: 0 for no effect and ±100 for the full control effect; nearly all actives have a fitted effect of over 55% in size
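Growth of hTDP1-complemented DT40 Tdp1-knockout cells is measured by ATP luminescence after at least 48 hr compound exposure at 37 °C, with DMSO substituting for the 20 nM CPT used in the parallel screen.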
DT40 TDP1 CPT: growth inhibition of DT40 Tdp1-/-;hTDP1 cells with camptothecin (screen for TDP1 inhibitors). actives 12% (n = 420,000). Potency, µM (series often up to 46.2 µM), for the others: at the top dose activity change, negative = growth inhibition, most hits filed as inhibitors. chicken DT40 Tdp1-/-;hTDP1 cells + 20 nM CPT, ATP luminescence, 48 h; also: potency is read from the fitted curve at half-maximal effect; % is scaled to controls: 0 for no effect and ±100 for the full control effect; nearly all actives have a fitted effect of over 55% in size
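Chicken DT40 Tdp1-/- cells stably complemented with human TDP1 were seeded at 400 cells/well in medium containing 20 nM camptothecin, exposed to pin-transferred compounds, and grown at 37 °C for at least 48 hr. Viability was read as ATP luminescence.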
TGFb inhibitor: blocks TGF-b signaling; AID 588855; actives 1.2% (n = 410,000); HepG2 CAGA-GFP TGF-b/SMAD3 reporter, GFP fluorescence, 18 h; TGF-beta stimulated, 500 pg/mL final; Potency, µM (top dose mostly 46.1 µM), without a hit: at the highest dose activity, negative = inhibition, most hits filed as inhibitors; also: potency is read from the fitted curve at half-maximal effect; % is scaled to controls: 0 for no effect and ±100 for the full control effect; nearly all actives have a fitted effect of over 65% in size
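HEPG2 CAGA-GFP cells (1000/well, DMEM with 1% FBS) were pre-incubated 2 h at 37 degrees C, given compound by pin tool, then stimulated with TGF-beta at 500 pg/mL final for 18 h before per-cell GFP fluorescence imaging.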
IL1B secr inh: inhibitors of inflammasome signaling (IL-1 beta secretion) | THP-1 LPS/ATP IL-1B secretion, AlphaLISA, 16 h; hits give low values | activity change, % at 57.5 µM | actives 4.7% (n = 360,000); in the data active = activity change below about -50%; inconclusive = mostly about -30% to -49%; also: % is scaled to controls: 0 for no effect and ±100 for the full control effect
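THP-1 cells pretreated 1 hr with compounds (up to 57.5 uM final), then stimulated with LPS (250 ng/mL final) plus ATP (1.25 mM final); secreted IL-1B measured by AlphaLISA after 16 hr, decreased signal indicating inhibition.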
TDP1 block: TDP1 (human) enzyme inhibition; Potency, µM (top dose mostly 130 µM), without a hit: at the top dose activity change, negative = inhibition, actives largely listed as inhibitors; recombinant TDP1, AlphaScreen DNA substrate cleavage; actives 0.28% (n = 350,000); also: potency is read from the fitted curve at half-maximal effect; % is scaled to controls: 0 for no effect and ±100 for the full control effect; nearly all actives have a fitted effect of over 40% in size
Target sequence (Q9NUW8 whole entry, looked up): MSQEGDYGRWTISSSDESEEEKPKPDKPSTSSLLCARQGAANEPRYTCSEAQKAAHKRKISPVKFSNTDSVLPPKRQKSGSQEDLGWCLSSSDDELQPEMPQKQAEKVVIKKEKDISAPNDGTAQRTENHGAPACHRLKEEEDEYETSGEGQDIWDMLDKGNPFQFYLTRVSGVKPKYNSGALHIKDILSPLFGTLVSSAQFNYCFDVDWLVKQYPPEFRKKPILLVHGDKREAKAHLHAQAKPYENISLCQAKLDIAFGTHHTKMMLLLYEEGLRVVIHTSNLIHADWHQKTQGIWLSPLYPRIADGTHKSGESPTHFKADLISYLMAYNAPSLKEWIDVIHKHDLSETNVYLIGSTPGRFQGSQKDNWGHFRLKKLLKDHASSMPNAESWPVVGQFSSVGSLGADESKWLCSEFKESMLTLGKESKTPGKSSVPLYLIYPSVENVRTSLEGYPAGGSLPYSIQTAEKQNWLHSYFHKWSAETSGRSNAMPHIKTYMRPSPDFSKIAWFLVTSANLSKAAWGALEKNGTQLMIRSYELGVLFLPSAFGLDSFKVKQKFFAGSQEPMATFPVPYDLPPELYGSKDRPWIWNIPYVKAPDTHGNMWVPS
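Compounds were preincubated with Tdp1 (1 nM final) for 15 min at room temperature before substrate (15 nM final) started a 5 min reaction; beads (10 ug/ml final) were then added for 10 min before AlphaScreen detection.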
* hit, by the source's call; ? = inconclusive; / = no result shown; [ ] = another dose, or the depositor's remark. Unless noted, calls follow the shape of the dose curve; as a rule, active = well fitted curve in the direction sought with a large enough effect; inconclusive = small, poorly fitted or top-dose-only effect, or another doubt; inactive = no such curve, though single readings can be large; an effect the other way counts as inactive or inconclusive.

SMILES	HepG2 tox	TDP1 cell noCPT	DT40 TDP1 CPT	TGFb inhibitor	IL1B secr inh	TDP1 block
Nc1ccc(C(=O)N(CCO)CCO)cc1	4%	7%	8%	10%	0	-2%
C[C@@H]1COc2cc(N3CCC[C@@H]3CO)ccc2S(=O)(=O)N1	/	-16%	3%	/	0	/
COc1cc2c(cc1OC)CN(c1ccc([N+](=O)[O-])cc1Cl)CC2	-18%	12µM*	23µM*	?	-88*	1%
Cc1cccc(N2C(=NC(=O)c3ccccc3)SC3CS(=O)(=O)CC32)c1 (centres undefined)	2%	2%	-12%	-17%	-7	-3%
COc1cc2c(C#N)c(N3CCOCC3)nc(N)c2c(N)n1	-47%	23µM*	13µM*	5%	-54*	-4%
COc1c(Cl)cc(C(=O)Nc2ccccc2-c2ccccc2)cc1Cl	1%	29µM*	?	-15%	?	0%
O=C1NC(Cc2ccc(O)cc2)c2nc3ccc(Br)cc3c(=O)n2-c2ccc(Cl)cc21 (centres undefined)	/	/	/	/	/	3%
Cc1ccc(NC(=O)CSc2cn(CC(=O)N3CCCC3)c3ccccc23)cc1Cl	-26%	?	26µM*	0%	/	5%
CN(C(=O)COC(=O)c1ccc2c(c1)OCO2)c1c(N)n(Cc2ccccc2)c(=O)[nH]c1=O	-2%	7%	4%	-19%	-1	/
O=C(COC(=O)/C=C/c1ccccc1)NC1CCCCCC1	-7%	-6%	-4%	16%	-1	1%
O=C(Cn1c(=O)n(Cc2ccccc2)c(=O)c2sc3ccccc3c21)Nc1ccc(F)cc1	-2%	15µM*	15µM*	-20%	/	4%
CCc1nc2c(OCc3ccccc3)cccn2c1N(C)C(=O)C(C)C	-4%	?	?	1%	213	/
CCN(c1ccccc1)S(=O)(=O)c1ccc(C(=O)N(C)CCc2ccc(OC)c(OC)c2)cc1	-2%	21µM*	?	-2%	-18	7%
CCN(C(=O)c1cccs1)c1nc(-c2ccc(OC)cc2)cs1	-7%	?	-3%	6%	-20	/
O=C(CCCc1ccccn1)c1cccc2ccccc12	-5%	-30%	-20%	4%	-4	/
COc1ccc(OC)c(CCNC(=O)CCn2c(=O)c3cccn3c3cccnc32)c1	-1%	16µM*	?	-3%	/	3%
O=C(NCc1ccccc1)C(C(=O)c1ccc(F)cc1)n1ccccc1=O (centres undefined)	-3%	-21%	?	-13%	-4	-2%
O=C(NCc1ccccn1)c1cc2ccccn2n1	-6%	3%	12%	-11%	-12	1%
CO/N=C/c1ccc(N2CCN(C(=O)c3ccc(C)cc3)CC2)c([N+](=O)[O-])c1	-33%	15µM*	18µM*	-10%	-6	8%
CN(C)Cc1c(C(=O)N/N=C/c2cccc(OCc3ccc(F)cc3)c2)nnn1-c1nonc1N	-25%	-11%	-2%	-20%	12	0%
CC(C)(C)c1ccc(OCCCC(=O)NNC(=O)c2ccccc2O)cc1	-14%	18µM*	?	-14%	55	0%
Cc1ccc(CNC(=O)c2ccc3c(=O)n4c(-c5ccc(C)cc5)csc4nc3c2)cc1	-4%	9.2µM*	7.3µM*	-2%	18	-1%
CCCCc1cc(=O)oc2cc(C)cc(O)c12	-46%	?	?	0%	-15	-4%
c1ccc(CCNc2ccnc3cc4ccccc4cc23)cc1	11µM*	7.3µM*	5.8µM*	?	-102*	11%
Cc1ccc(S(=O)(=O)CC(=O)Nc2sc3c(c2C(N)=O)CCCC3)cc1	-7%	21µM*	15µM*	0%	/	0%
SMILES	HepG2 tox	TDP1 cell noCPT	DT40 TDP1 CPT	TGFb inhibitor	IL1B secr inh	TDP1 block
CCOC(=O)c1[nH]c(C)c(CCC(=O)NCc2cccc(C)c2)c1C	1%	?	-21%	-10%	/	5%
COc1ccc(OC)c(NC(=O)CCNS(=O)(=O)c2ccc3c(c2)c(=O)n(C)c(=O)n3C)c1	-24%	3%	1%	3%	-11	-4%
CC(C)C[C@H]1CN=C(Nc2ccccc2)N1CC1CCCCCC1	-31%	21µM*	?	1%	-6	-4%
COc1cc2c(=O)n(CCC(=O)NCC3CCCO3)c(=O)n(CC(=O)Nc3ccc(F)cc3)c2cc1OC (centres undefined)	19%	-11%	14%	27%	21	4%
O=C(CCN1C(=O)[C@@H]2Cc3ccccc3CN2C1=O)NCc1ccc(Cl)cc1	-10%	?	?	-18%	-14	2%
COc1ccc(OC)c(C2=NOC(C(=O)NCc3cccs3)C2)c1 (centres undefined)	-12%	7.3µM*	?	-26%	39	1%
Nc1nnc(SCc2ccc(Cl)cc2)s1	-1%	-16%	-21%	5%	-22	0%[56.1 µM]
CC1(C)C(=O)C=C[C@]2(C)C1CC(=O)[C@]1(C)C2CC[C@@]2(C)C(c3ccoc3)OC(=O)C3O[C@@]321 (some centres undefined)	/	?	-8%	/	/	6%
Cc1nn(C)c(Cl)c1CN1CCOc2ccc(CN3CCC(Oc4cccnc4)CC3)cc2C1	/	8.2µM*	10µM*	/	/	/
O=S1(=O)CCOC[C@H](c2ccccc2)N1Cc1cccc(Cl)c1	-1%	?	?	-4%	0	/
CCc1ccccc1NC(=O)c1ccc2c(c1)nnn2C1CCCC1	-17%	?	26µM*	-43%	/	-3%
O=C(Nc1ccc(F)cc1F)C1CCCN1S(=O)(=O)c1cccc2nsnc12 (centres undefined)	2%	?	0%	16µM*	20	5%
CCOC(=O)N1CCN(S(=O)(=O)c2ccc(C(=O)NNc3nc4ccc(Cl)cc4s3)cc2)CC1	-22%	21µM*	21µM*	?	110	8%
COCCC(=O)Nc1ccc2c(c1)CN(C(=O)c1ccc(CSC)o1)CC2	-4%	2.9µM*	-28%	19%	11	/
